Inconclusive results are not listed. Activity calls are given as the source filed them. Calls follow the shape of the dose curve; as a rule, active = well fitted cell-killing curve with a large enough effect in the repeat runs; inconclusive = weak or mixed curves, or effect the other way; inactive = flat fitted curve, though single readings scatter.
experiment: qHTS RealTime-Glo MT Cell Viability Assay in HEK293 cells - 16 hour (AID 1224872); settings: RealTime-Glo luminescence; series mostly up to 76.8 µM; activity change, negative = cytotoxicity: at the top concentration; also: nearly all actives have a fitted effect of over 50% in size; as to activity change, negative = cytotoxicity: top concentration of the series differs between compounds
Excerpt: National Center for Advancing Translational Sciences [NCATS]
NIH Chemical Genomics Center [NCGC]
U.S. Environmental Protection Agency [EPA]
National Institutes of Environmental Health Sciences [NIEHS]
National Toxicology Program [NTP]
U.S. Food and Drug Administration [FDA]
Measure of cell viability is critical in the cell-base assay. Analysis of cell viability is necessary for the characterization of cell responses to cytotoxic drugs and environmental stress. A RealTime-Glo MT Cell Viability Assay to monitor cell viability in real time of continues cell culture during 40 hours of compound treatment was used to screen Tox21 10K library compounds in Hek293 cells. The RealTime-Glo MT Cell Viability Assay is a nonlytic, homogeneous, bioluminescent method to measure cell viability in real time using a simple, plate-based method. The assay involves adding NanoLuc luciferase and a cell-permeant prosubstrate to cells in culture. Viable cells reduce the proprietary prosubstrate to generate a substrate for NanoLuc luciferase. This substrate diffuses from cells into the surrounding culture medium, where it is rapidly used by the NanoLuc Enzyme to produce a luminescent signal. The signal correlates with the number of viable cells, making the assay well suited for cytotoxicity studies.
Tox21 Assay Protocol Summary:
The mixture of Hek293 cell suspension and reagents were dispensed at 600cells/6 ul/well in 1536-well tissue culture treated black solid bottom plates using a Multidrop dispenser. After the assay plates were incubated at a 37 C/5% CO2 incubator for 5 hours, 23 nL of compounds dissolved in DMSO, positive and negative controls was transferred to the assay plate by a pintool work station. The plates were incubated at 37 C for 40 hours. The luminescence intensity were measured at 0h, 8h, 16h, 24h, 32h and 40h time points using ViewLux plate reader during compound treatment.
% is scaled to controls: 0 for no effect and ±100 for the full control effect; potency is read from the fitted curve at half-maximal effect.

Row | SMILES | activity change, negative = cytotoxicity | Potency
1 | O=[N+]([O-])c1cccc2cccnc12 | -4.88% (inactive) | –
2 | CC1CN1P(=O)(N1CC1C)N1CC1C (stereo not given) | 13.4% (inactive) | –
3 | Cc1nnc2n1-c1sc(CCC(=O)N3CCOCC3)cc1C(c1ccccc1Cl)=NC2 | -9.59% [at 35.3 µM] (inactive) | –
4 | ClCC(Cl)Cl | 0.231% (inactive) | –
5 | CCOP(=S)(OCC)Oc1cc(-c2ccccc2)on1 | -19.1% (inactive) | –
6 | COC(=O)c1ccccc1S(=O)(=O)NC(=O)Nc1nc(C)cc(C)n1 | 12.1% (inactive) | –
7 | CCC(Cl)[N+](=O)[O-] (stereo not given) | 2.5% (inactive) | –
8 | CC(C=O)Cc1ccc2c(c1)OCO2 (stereo not given) | -7.19% (inactive) | –
9 | CCOP(=S)(OCC)SCSc1ccc(Cl)cc1 | -0.945% (inactive) | –
10 | CCN(CC)c1nc(C)cc(OP(=S)(OC)OC)n1 | -16.2% (inactive) | –
11 | CCSC(=O)N(CC)C1CCCCC1 | 1.87% (inactive) | –
12 | CC(=O)[C@H]1CC[C@H]2[C@@H]3CC[C@H]4C[C@H](O)CC[C@]4(C)[C@H]3C(=O)C[C@]12C | -25% [at 35.3 µM] (inactive) | –
13 | O=S(=O)(O)C(F)(F)C(F)(F)C(F)(F)C(F)(F)C(F)(F)C(F)(F)F | 4.95% (inactive) | –
14 | CC1=C(C(=O)O)N2C(=O)[C@@H](N)[C@H]2SC1 | 1.93% [at 15.8 µM] (inactive) | –
15 | CCOC(=O)/C=C(C)/C=C/C[C@@H](C)CCCC(C)C | 10.3% (inactive) | –
16 | O=C1OC(=O)C2C1C1(Cl)C(Cl)=C(Cl)C2(Cl)C1(Cl)Cl (stereo not given) | 7.19% (inactive) | –
17 | CN(C)CCc1ccc(O)cc1 | 13.4% [at 35.3 µM] (inactive) | –
18 | C[C@]12CC[C@H]3[C@@H](CCC4=CC(=O)CC[C@@]43C)[C@@H]1CC[C@@H]2C(=O)O | 1.46% [at 35.3 µM] (inactive) | –
19 | CCOP(=S)(OCC)Oc1ncn(-c2ccccc2)n1 | -27.2% (inactive) | –
20 | O=[N+]([O-])c1cccc(O)c1 | 11.8% (inactive) | –

Row | SMILES | activity change, negative = cytotoxicity | Potency
21 | COCC(=O)N(c1c(C)cccc1C)N1CCOC1=O | 14.7% (inactive) | –
22 | O=C1CN=C(c2ccccc2)c2cc([N+](=O)[O-])ccc2N1 | -10.8% [at 35.3 µM] (inactive) | –
23 | Clc1ccccc1N1CCNCC1 | 0.335% [at 35.3 µM] (inactive) | –
24 | COc1ccc(C(=O)N2CCCC2=O)cc1 | 4.98% [at 35.3 µM] (inactive) | –
25 | CCS(=O)(=O)C(C)(C)S(=O)(=O)CC | 5.04% [at 35.3 µM] (inactive) | –
26 | CN1CCN(C(=O)O[C@H]2c3nccnc3C(=O)N2c2ccc(Cl)cn2)CC1 | 3.43% [at 35.3 µM] (inactive) | –
27 | c1ccc(N2CCNCC2)cc1 | 21.2% [at 35.3 µM] (inactive) | –
28 | COc1cc(OC)nc(NC(=O)NS(=O)(=O)c2ncccc2OCC(F)(F)F)n1 | 0.443% (inactive) | –
29 | CC(C)(C)C(=O)C(Oc1ccc(Cl)cc1)n1cncn1 (stereo not given) | -25.3% (inactive) | –
30 | C[C@H]1CCC[C@H](O)CCCCCc2cc(O)cc(O)c2C(=O)O1 | – | 34.9 µM (active)
31 | CC(=O)CCc1ccc2c(c1)OCO2 | -1.64% (inactive) | –
32 | COC(=O)c1ccccc1S(=O)(=O)NC(=O)N(C)c1nc(C)nc(OC)n1 | 4.31% (inactive) | –
33 | CC1CCC(=O)O1 (stereo not given) | -14.3% (inactive) | –
34 | O=CNC(N1CCN(C(NC=O)C(Cl)(Cl)Cl)CC1)C(Cl)(Cl)Cl (stereo not given) | -15.7% (inactive) | –
35 | OC(c1ccc(F)cc1)(c1cncnc1)c1ccccc1Cl (stereo not given) | -22.2% (inactive) | –
36 | CNNC | -0.514% (inactive) | –
37 | CCC#N | -1.08% (inactive) | –
38 | CCc1cc2c(s1)-n1c(C)nnc1CN=C2c1ccccc1Cl | -16.7% [at 35.3 µM] (inactive) | –
39 | COP(=S)(OC)Oc1ccc(S(N)(=O)=O)cc1 | -1.57% [at 35.3 µM] (inactive) | –
40 | N#CC(O)c1ccccc1 (stereo not given) | 7.48% (inactive) | –

Source: PubChem BioAssay (Tox21)
